Inconclusive results are not listed. Unmarked numbers belong to inactive results. Calls of active or inactive are those of the source. Calls follow the shape of the dose curve; as a rule, active = well fitted cell-killing curve with a large enough effect; inconclusive = small, poorly fitted or top-dose-only effect, or effect the other way; inactive = no such curve, though single readings can be large or run the other way.
Potency is read from the fitted curve at half-maximal effect.

The nature of this test: Quantitative High-Throughput drug screen in 47 multiple myeloma cell lines against the NCATS MIPE library collection: OCIMY5_PLB cell viability assay (AID 1918988). Also: nearly all actives have a fitted effect of over 65% in size. The note with it: OCI-MY5 myeloma viability, ATP luminescence, 48 h; series mostly up to 45.8 µM; viability, % of control: at the top concentration. The source says: PI: Beverly A. Mock Ph.D.
Laboratory of Cancer Biology and Genetics,
Center for Cancer Research, National Cancer Institute,
National Institute of Health, Bethesda, Maryland
Drug resistance and disease progression are common in multiple myeloma (MM) patients, underscoring the need for new therapeutic combinations. […] We hypothesized that effective combinations would reduce MYC expression and enhance p16 activity. […] These preclinical data identify potentially useful drug combinations for evaluation in drug-resistant MM and reveal potential mechanisms of combined drug sensitivity.
Described herein is the primary MIPE qHTS used to cherrypick compounds. Validated compounds were then further tested for potential synergistic activiy.
[1] Peat TJ, Gaikwad SM, Dubois W, Gyabaah-Kessie N, Zhang S, Gorjifard S, Phyo Z, Andres M, Hughitt VK, Simpson RM, Miller MA, Girvin AT, Taylor A, Williams D, D'Antonio N, Zhang Y, Rajagopalan A, Flietner E, Wilson K, Zhang X, Shinn P, Klumpp-Thomas C, McKnight C, Itkin Z, Chen L, Kazandijian D, Zhang J, Michalowski AM, Simmons JK, Keats J, Thomas CJ, Mock BA. Drug combinations identified by high-throughput screening promote cell cycle transition and upregulate Smad pathways in myeloma. Cancer Lett. 2023 Aug 1;568:216284. doi: 10.1016/j.canlet.2023.216284. Epub 2023 Jun 24. PMID: 37356470; PMCID: PMC10408729.
SEQUENCE No. (e.g., 1, 2, 3, etc.); […] (e.g., Cells, Incubation, Reagent, etc.); VALUE and DESCRIPTION.
1; Cells; 5 uL; white, solid bottom 1536-well Greiner assay plate.
2; Compounds; 23 nL; Kalypsis pin tool (Wako USA) equipped with a 1536-well pin head to transfer to the assay plates.
3; Incubation; 48 hours; 37C incubation.
4; Reagent;5uL; CellTiter Glo (Promega).
5; Detector; 425V; Luminescence; Viewlux PerkinElmer.
NOTES (numbers refer to Sequence numbers above)
1. The cell-based screening methods employed in this study were like those previously published. Briefly, the corresponding myeloma cell lines were screened in 1,536-well plates with 500 cells, 5-uL per well for inhibition of cell viability (assessed by measuring ATP levels with CellTiterGlo).
2. NCATS MIPE 4.0 library of approved and investigational drugs were added using the Kalypsis pin tool. Wells treated with DMSO only for 100% viability and media only for 0% viability were used as controls.
3. The assay plates were covered and incubated for 48 hours in a 37C, 5% CO2 incubator with controlled humidity.
4. After 48 hours, CellTilter-GloTM luminescent substrate mix (Promega) reagent was added to the assay plate and plates we incubated for 5 min at room temperature.
5. Signal was measured as median relative luminescence units on a ViewLux (PerkinElmer) multiplate reader.
[1] Heske CM, Davis MI, Baumgart JT, Wilson K, Gormally MV, Chen L, Zhang X, Ceribelli M, Duveau DY, Guha R, Ferrer M, Arnaldez FI, Ji J, Tran HL, Zhang Y, Mendoza A, Helman LJ, Thomas CJ. Matrix Screen Identifies Synergistic Combination of PARP Inhibitors and Nicotinamide Phosphoribosyltransferase (NAMPT) Inhibitors in Ewing Sarcoma. Clin Cancer Res. 2017 Dec 1;23(23):7301-7311. doi: 10.1158/1078-0432.CCR-17-1121. Epub 2017 Sep 12. PMID: 28899971; PMCID: PMC6636827.
As to `COc1cc(C(=O)NS(=O)(=O)c2ccccc2C)ccc1Cc1cn(C)c2ccc(NC(=O)OC3CCCC3)cc12`, the Potency was 18.7 µM (active).
On the same count and under the same terms, the same measure for `Cc1cc(CN2CCN(c3c(Br)cnc4nc(-c5ccc(N6CCN(C)CC6)cc5)[nH]c34)CC2)no1`: 7.43 µM (active); for `O=C(C=Cc1cccc(S(=O)(=O)Nc2ccccc2)c1)NO`: 1.21 µM (active).
Same read-out and setting: the same measure for `Cc1c(Cn2c(C)nc3c(C(=O)O)cc(N4CCOCC4)cc32)cccc1C(F)(F)F`: 8.33 µM (active); for `CC(C)c1noc(N2CCC(COc3ccc(-c4ccc(S(C)(=O)=O)cc4)nc3)CC2)n1`: 8.33 µM (active).
For the compound `O=C(NC1CCNCC1)c1[nH]ncc1NC(=O)c1c(Cl)cccc1Cl`, the Potency is 0.0743 µM (active).
The same measure, in the same setting: the same measure for `C=CC(=O)Nc1cc2c(Nc3ccc(F)c(Cl)c3)ncnc2cc1C#CC(C)(C)N1CCN(C)CC1`: 0.935 µM (active); for `Cc1ccc(CN2CCNCC2)cc1NC(=O)CNc1ccc(F)c(F)c1`: 18.7 µM (active).
Still for that read-out and setting: to `C1=CCOCc2cc(ccc2OCCN2CCCC2)Nc2nccc(n2)-c2cccc(c2)OCC1` belongs 2.35 µM (active); to `COc1cc2ncnc(Nc3ccc(F)c(Cl)c3)c2cc1NC(=O)C=CCN1CCCCC1`, 16.6 µM (active).
Same read-out and setting: the same measure for `O=C(O)c1ccc2c(c1)nc(Nc1cccc(Cl)c1)c1ccncc12`: 13.2 µM (active); for `CC(=O)OCC(=O)[C@@]1(O)[C@H](C)C[C@H]2[C@@H]3C=C(C)C4=Cc5c(cnn5-c5ccccc5)C[C@]4(C)[C@@H]3[C@@H](O)C[C@@]21C`: 7.43 µM (active).
Turning to `CC1(C)CCC(c2ccc(Cl)cc2)=C(CN2CCN(c3ccc(C(=O)NS(=O)(=O)c4ccc(N[C@H](CCN5CCOCC5)CSc5ccccc5)c(S(=O)(=O)C(F)(F)F)c4)cc3)CC2)C1`, the Potency was 0.0372 µM (active).
With `C=C1C(=CC=C2CCCC3(C)[C@@H]([C@H](C)C=CC=CC(O)(CC)CC)CC[C@@H]23)C[C@@H](O)C[C@@H]1O` (stereo not given in full), the Potency is 10.5 µM (active).
The same measure, in the same setting: the same measure for `Cc1[nH]nc2ccc(-c3cncc(OC[C@@H](N)Cc4ccccc4)c3)cc12`: 3.32 µM (active); for `CNC(=O)CN1CCC(Oc2cc3c(Nc4cccc(Cl)c4F)ncnc3cc2OC)CC1`: 0.0118 µM (active); for `CC(C)(C)c1cnc(CSc2cnc(NC(=O)C3CCNCC3)s2)o1`: 0.0743 µM (active).
Same read-out and setting: to `C=CCn1c(=O)c2cnc(Nc3ccc(N4CCN(C)CC4)cc3)nc2n1-c1cccc(C(C)(C)O)n1` belongs 0.332 µM (active); to `CCOc1cc2ncc(C#N)c(Nc3ccc(F)c(Cl)c3)c2cc1NC(=O)C=CCN(C)C`, 0.264 µM (active).
On the same count and under the same terms, to `COc1cc2c(Oc3ccc(-c4cnc(Nc5ccc(F)cc5)n(C)c4=O)cc3F)ccnc2cc1OCCCN1CCOCC1` belongs 14.8 µM (active); to `COc1cc(C(=O)N2CCC(N3CCN(C)CC3)CC2)ccc1Nc1ncc2c(n1)N(C)c1ccccc1C(=O)N2C`, 2.09 µM (active); to `NCC(=O)Nc1ccc(-n2nc(C(F)(F)F)cc2-c2ccc3c(ccc4ccccc43)c2)cc1`, 29.6 µM (active).
For the compound `CCC(=C(c1ccccc1)c1ccc(OCCN(C)C)cc1)c1ccccc1`, the Potency was 29.6 µM (active).
The same measure, in the same setting: the same measure for `COc1cc2ncn(-c3cc(OCc4ccccc4C(F)(F)F)c(C(N)=O)s3)c2cc1OC`: 1.32 µM (active); for `Nc1ccccc1NC(=O)c1ccc(CNc2nccc(-c3cccnc3)n2)cc1`: 0.833 µM (active); for `COc1ccc2c(c1)CC[C@@H](CN(C)CC(=O)O)[C@H]2c1ccccc1`: 1.48 µM (active).
As for `Cc1cn2cc(C(=O)N(C)CCO)cc(N[C@@H]3CCOc4cccc(C)c43)c2n1`, the “viability, % of control” value is 176%.
With `CC(C)(C)OC(=O)Nc1ccc(-c2cc(C(=O)NCCCCCCC(=O)NO)no2)cc1`, the Potency is 1.87 µM (active).
The same measure, in the same setting: to `Cc1cc(Nc2nc(N[C@@H](C)c3ccc(F)cc3)c(C#N)cc2F)n[nH]1` belongs 4.18 µM (active).
The same measure, in the same setting: the same measure for `Cn1cc(-c2[nH]c3cc(NC(=O)[C@H](N)C4CCCCC4)cc4c3c2C=NNC4=O)cn1`: 1.48 µM (active); for `CC[C@@H]1C(=O)N(C)c2cnc(Nc3ccc(C(=O)NC4CCC(N5CCN(CC6CC6)CC5)CC4)cc3OC)nc2N1C(C)C` (stereo not given in full): 0.0743 µM (active); for `Cc1ccc2nc(NC(=O)CSc3nc4c(c(=O)n3-c3ccccc3)SCC4)sc2c1`: 7.43 µM (active).
Take `CC(O)C1C(=O)N2C(C(=O)O)=C(SC3CNC(C(=O)N(C)C)C3)C(C)C12` (stereo not given): the “viability, % of control” value was 143%.
In the case of `O=C(CCCCCCNC(=O)c1cnc(N(c2ccccc2)c2ccccc2)nc1)NO`, the Potency was 4.69 µM (active).
With `CCCCOc1c(C(=O)c2c(F)cc(C)cc2F)cnc2n[nH]cc12`, the Potency is 4.18 µM (active).
Still for that read-out and setting: to `CN1CCN(c2cc(C(=O)Nc3ccc4c(c3)-c3c(c(C(N)=O)nn3-c3ccc(F)cc3)CC4)c(Cl)cn2)CC1` belongs 2.96 µM (active); to `COc1ccc(C(=O)CC2(O)C(=O)Nc3c(Cl)ccc(Cl)c32)cc1` (stereo not given), 1.87 µM (active).
Same read-out and setting: the same measure for `Cn1c2ccccc2c2c3c(c4c5ccccc5n(CCC#N)c4c21)CNC3=O`: 5.9 µM (active); for `CN(C)CC=CC(=O)Nc1cc2c(Nc3ccc(F)c(Cl)c3)ncnc2cc1O[C@H]1CCOC1`: 3.32 µM (active); for `COc1cc2nccc(Oc3ccc(NC(=O)C4(C(=O)Nc5ccc(F)cc5)CC4)cc3)c2cc1OC`: 18.7 µM (active).

The record behind these values is PubChem BioAssay (NCATS).
